Screening data deposited in PubChem by National Center for Advancing Translational Sciences (NCATS).
FBPA Giardia inh: qHTS Assay for Inhibitors of Fructose-1,6-bisphosphate Aldolase from Giardia Lamblia; purified Giardia FBPA; Potency, µM (series often up to 59.6 µM), without a hit: at the top dose activity, negative = inhibition, hits mostly inhibitors; hit rate 0.71% among 290,000; AID 2451, 2010; further: nearly all actives have a fitted effect of over 55% in size
Target sequence (A8B2U2 whole entry, looked up): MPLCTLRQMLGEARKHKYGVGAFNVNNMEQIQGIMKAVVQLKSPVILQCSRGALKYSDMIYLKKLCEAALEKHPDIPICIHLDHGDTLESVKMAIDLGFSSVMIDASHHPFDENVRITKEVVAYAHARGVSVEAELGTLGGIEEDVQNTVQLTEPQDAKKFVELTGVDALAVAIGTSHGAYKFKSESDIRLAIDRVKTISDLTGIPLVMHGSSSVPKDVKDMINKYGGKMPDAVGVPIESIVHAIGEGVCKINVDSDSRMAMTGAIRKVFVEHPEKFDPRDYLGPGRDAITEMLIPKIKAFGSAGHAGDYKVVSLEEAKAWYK
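40 nM FBPA preincubated 10 min at RT with compound (up to 57.5 uM final), then substrate plus GAPDH/TPI/NAD/arsenate coupling and diaphorase/resazurin added. Fluorescence read after 20 min at RT, 525/598 nm.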
Sm TGR inh: qHTS Assay for the Inhibitors of Schistosoma Mansoni Peroxiredoxins | hit rate 3% among 360,000 | AID 485364, 2010 | purified TGR, DTNB reduction, TNB absorbance 405 nm | Potency, µM (titrated, usually from 114 µM), for the others: at the top dose activity change, negative = inhibition, most hits filed as inhibitors | Schistosoma mansoni thioredoxin glutathione reductase (TGR), Q962Y6; further: nearly all actives have a fitted effect of over 60% in size
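TGR 20 nM + NADPH 100 uM (dispensed conc.), cpd preinc 15 min RT; start with NADPH (500 uM addition) then DTNB (15 mM addition). Kinetic TNB absorbance, 405 nm filter. Four-parameter Hill fit across titration.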
AmpC detergent: qHTS Inhibitors of AmpC Beta-Lactamase (assay with detergent) | P00811 | AmpC hydrolysis of nitrocefin, absorbance 480 nm, 0.01% Triton | Potency, µM (top dose mostly 114 µM), inactives show at the highest dose activity change, negative = inhibition, usual class: inhibitors | hit rate 0.041% among 370,000;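 further: 0% = no-compound wells and -100% = no-enzyme wells; nearly all actives have a fitted effect of over 25% in size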
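AmpC (5.3 nM in the dispensed reagent) in 20 mM phosphate pH 7.0 with 0.01% (detergent screen) or 0.0001% Triton X-100 was preincubated with compounds for 15 min at room temperature. Nitrocefin was then added from an 800 uM solution, and hydrolysis was followed at 480 nm.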
AmpC inh no detg: qHTS Inhibitors of AmpC Beta-Lactamase (assay without detergent). AmpC nitrocefin hydrolysis, absorbance 480 nm, 0.0001% Triton. AID 485341, 2010. P00811. Potency, µM (titrated, usually from 57.1 µM), inactives show top-dose activity change, negative = inhibition, actives largely listed as inhibitors. hit rate 0.52% among 330,000;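 further: plate controls were no compound for no effect and no enzyme for full effect; nearly all actives have a fitted effect of over 20% in size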
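AmpC (5.3 nM in the dispensed reagent) in 20 mM phosphate pH 7.0 with 0.01% (detergent screen) or 0.0001% Triton X-100 was preincubated with compounds for 15 min at room temperature. Nitrocefin was then added from an 800 uM solution, and hydrolysis was followed at 480 nm.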
* = called active by the depositor; ? = inconclusive; / = no result shown. Hits are enriched below; roughly 3.6% of the tested compounds scored in any of these assays. The call rests on the fitted dose curve; in most records, active means well fitted curve in the direction sought with a large enough effect; inconclusive means small, poorly fitted or top-dose-only effect, or another doubt; inactive means no such curve, though single readings can be large; an effect the other way counts as inactive or inconclusive. Unless noted, on the % scale 0 is the no-effect control and ±100 the full control effect; potency means the concentration at half of the fitted maximal effect.

SMILES	FBPA Giardia inh	Sm TGR inh	AmpC detergent	AmpC inh no detg
COCCNC(=S)N(CCc1c(C)[nH]c2ccccc12)Cc1cccnc1	8%	3%	0%	41%
CCOC(=O)C1=C(O)/C(=C/c2cccc(OC)c2O)N=C1C	-25%	/	-4%	-18%
CC(=O)c1ccc(N2CCN(C(=O)[C@H](C)NC(=O)c3ccccc3Cl)CC2)cc1	-1%	-10%	-9%	-1%
O=c1ccc2ccc(OS(=O)(=O)O)cc2o1	-1%	/	/	/
O=C(/C=C/c1cccc(F)c1)Nc1ccc(S(=O)(=O)Nc2ncccn2)cc1	7%	7%	-3%	11µM*
CCOC(=O)c1c(S(=O)(=O)NCC2CCN(CCc3cccs3)CC2)c(C)n(C)c1C	/	-17%	1%	-2%
O=C(OCn1ncc(Br)c(Br)c1=O)c1c(F)cccc1F	-3%	0.56µM*	?	-23%
COc1cc(NC(=O)CSc2ccc(-c3ccco3)nn2)cc(OC)c1	/	32µM*	5%	-34%
CC(=O)N1c2ccc(S(=O)(=O)N3CCC(C(=O)Nc4cccc(C(F)(F)F)c4)CC3)cc2CC1C (configuration not stated)	-1%	4%	1%	26%
CCOC(=O)Cn1c(=O)n(C2CCCCC2)c2nc(-c3ccc(OCC)cc3)nc(C(N)=O)c21	/	-1%	2%	/
O=C(CSc1nnc(-c2ccccn2)n1Cc1ccco1)c1ccc(Cl)cc1	1%	20µM*	-13%	8%
Cc1cc(O)c(C(c2ccccc2)N2CCN(C)CC2)c(=O)n1Cc1ccco1 (configuration not stated)	/	5.6µM*	0%	/
CCCOc1ccc(/C(O)=C2/C(=O)C(=O)N(CCN(C)C)C2c2ccco2)cc1 (configuration not stated)	-16%	45µM*	2%	-29%
Cc1ccc(C2/C(=C(/O)c3ccccc3)C(=O)C(=O)N2CCN2CCOCC2)o1 (configuration not stated)	-15%	45µM*	4%	-10%
Cc1cc(C)n(CC(C)(O)c2ccccc2)n1 (configuration not stated)	/	-4%	-13%	-9%
FC(F)(F)c1cc(-c2ccco2)nc(NCc2ccccc2)n1	-6%	18µM*	3%	-20%
COc1cc(Cn2c(=O)sc3ccccc32)ccc1OCCC(C)C	/	-2%	1%	/
COc1c(N2C[C@@H]3CCCN[C@H]3C2)c(F)cc2c(=O)c(C(=O)O)cn(C3CC3)c12	0%	/	/	/
CC(=O)O[C@@H]1C(CO[Si](C)(C)C(C)(C)C)=C(Br)C(=O)[C@@H]2O[C@]12C	-9%	/	/	/
O=C(/C=C/c1ccco1)Nc1ccc2nc3n(c(=O)c2c1)CCCC3	2%	32µM*	4%	21%
C#CCNC(=O)C1=C[C@H](C2CC2)C[C@H](OCCCCO)O1	-3%	45µM*	10%	12%
CC(=O)Oc1ccc(N2C(=O)CC(N3CCOCC3)C2=O)cc1 (configuration not stated)	-1%	22µM*	-13%	-10%
O=C(CSc1nnnn1Cc1ccccc1)NCC(=O)c1ccccc1	1%	50µM*	-8%	-2%
CCN1CCN(C(c2ccc(SC)cc2)c2c(O)cc(C)n(Cc3ccco3)c2=O)CC1 (configuration not stated)	/	3.5µM*	-8%	/
CC(C)CC(OC(=O)c1cccs1)C(=O)NCc1ccco1 (configuration not stated)	-1%	40µM*	0%	0%
SMILES	FBPA Giardia inh	Sm TGR inh	AmpC detergent	AmpC inh no detg
COc1ccccc1NC(=O)C(Cc1ccccc1)NS(=O)(=O)c1ccc2c(c1)CCN2C(C)=O (configuration not stated)	/	-4%	2%	/
O=C(NCC(c1ccco1)N1CCCC1)c1cc2cc(Cl)ccc2o1 (configuration not stated)	/	-22%	3%	1%
COc1ccccc1N1CSC2=C(C#N)C(c3ccc(SC)cc3)CC(=O)N2C1 (configuration not stated)	5.6µM*	?	?	-53%
CCCc1cc(NC(=O)CCl)n(-c2ccccc2)n1	1%	10µM*	-1%	-21%
Cc1ccccc1-c1nnn(Cc2cccc(S(=O)(=O)N3CCOCC3)c2)n1	/	1%	-1%	0%
COc1cccc(/C=C/C(=O)OC(C)C(=O)Nc2c(C)n(C)n(-c3ccccc3)c2=O)c1 (configuration not stated)	7%	11%	-1%	17%
CCC(=O)N1c2ccccc2CC1C(=O)NCCc1ccccc1C (configuration not stated)	/	0%	0%	/
NC(=O)CSc1nnc(-c2cnccn2)n1Cc1ccco1	3%	?	0%	0%
